Test results from PubChem BioAssay (Tox21).
Results filed as inconclusive are left out. Entries that show only a call come without a potency. Active and inactive are the calls of the source. Unless noted, calls follow the shape of the dose curve; as a rule, active = well fitted curve in the direction sought with a large enough effect in the repeat runs; inconclusive = weak or mixed curves; inactive = no such curve, though single readings can be large; an effect the other way counts as inactive or inconclusive.

Key:
[1] = qHTS assay to identify aromatase inhibitors - cell viability counter screen (AID 743084);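 also: cells stimulated with testosterone during compound exposure; nearly all actives have a fitted effect of over 55% in size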
[2] = target: Aryl hydrocarbon receptor (Homo sapiens) (UniProt P35869); experiment: qHTS assay to identify small molecule that activate the aryl hydrocarbon receptor (AhR) signaling pathway (AID 743085); also: nearly all actives have a fitted effect of over 15% in size; also: potency is read from the fitted curve at half-maximal effect;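 as to activation: HG2L7.5c1 human HepG2 liver cells with stably integrated DRE-driven firefly reporter; series mostly up to about 70 µM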
Outline: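 A multiplexed format paired cell viability (CellTiter-Fluor fluorescence) with AhR-dependent luciferase output (ONE-Glo luminescence) in the same wells of HepG2 DRE-luc cells after 24 h compound exposure at 37C.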

[3] = qHTS assay to identify small molecule that activate the aryl hydrocarbon receptor (AhR) signaling pathway - cell viability counter screen (AID 743086);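 also: HepG2 liver cells carrying the AhR DRE luciferase reporter; series mostly up to about 70 µM; nearly all actives have a fitted effect of over 45% in size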
Outline: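 Cytotoxicity counter screen: CellTiter-Fluor signal (30 min, 37 C) in 4000 HepG2 cells/well carrying the DRE-luciferase reporter, following 24 h compound exposure at 37 C.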

[4] = target: Peroxisome proliferator-activated receptor gamma (Homo sapiens) (UniProt P37231); experiment: qHTS assay to identify small molecule agonists of the peroxisome proliferator-activated receptor gamma (PPARg) signaling pathway (AID 743094; active = well fitted activation curve with a large enough effect in the signal ratio in the repeat runs, not every such curve was filed as active; the % refers to the signal ratio)
Outline: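 Cells from the PPARg UAS-bla HEK293H line are plated and incubated 5 h at 37C. Compounds in DMSO are pinned in and left 17 h at 37C. LiveBLAzer B/G substrate is then added for 1 h at room temperature before fluorescence is measured.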

[5] = target: Peroxisome proliferator-activated receptor gamma (Homo sapiens) (UniProt P37231); experiment: qHTS assay to identify small molecule antagonists of the peroxisome proliferator-activated receptor gamma (PPARg) signaling pathway (AID 743191; calls by dose curve; also: series mostly up to about 63 µM; nearly all actives have a fitted effect of over 30% in size)
Outline: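 Beta-lactamase reporter under UAS control in HEK293H PPARg-bla cells; compound treatment 17 h at 37C. Read-out: fluorescence intensity after 1 h room-temperature incubation with LiveBLAzer B/G FRET substrate.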

[6] = qHTS assay for small molecule agonists of the antioxidant response element (ARE) signaling pathway (AID 743202; active = well fitted activation curve with a large enough effect in the signal ratio in the repeat runs, not every such curve was filed as active; the % refers to the signal ratio; also: potency is read from the fitted curve at half-maximal effect)
Outline: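 Beta-lactamase reporter activity, read as fluorescence intensity, reflects ARE/Nrf2 pathway induction in HepG2 cells after 16 h compound exposure at 37 C; substrate loading was 2 h at room temperature.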

[7] = qHTS assay for small molecule agonists of the antioxidant response element (ARE) signaling pathway - cell viability counter screen (AID 743203; calls by dose curve; also: nearly all actives have a fitted effect of over 55% in size)
Outline: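 Cytotoxicity was tested in parallel with the ARE reporter screen. ARE-bla HepG2 cells were exposed to compounds for 16 hrs, and viability was taken from CellTiter-Glo luminescence.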

[8] = qHTS assay for small molecule activators of the heat shock response signaling pathway - cell viability counter screen (AID 743209); also: nearly all actives have a fitted effect of over 50% in size
Outline: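 Cytotoxicity counter screen run in parallel with the HSE beta-lactamase reporter, using the same wells. HeLa HSE-bla cells received compound for 5 h at 37 C; ATP-based CellTiter-Glo luminescence was measured after 30 min at room temperature.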

[9] = qHTS assay for small molecule activators of the heat shock response signaling pathway (AID 743210; active = well fitted activation curve with a large enough effect in the signal ratio in the repeat runs, with a control signal flat, not every such curve was filed as active; the % refers to the signal ratio;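 also: HeLa cells with beta-lactamase reporter driven by heat shock elements; series mostly up to about 63 µM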)
Outline: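 Fluorescence from a cleaved B/G FRET substrate (2.5 h, room temp) reports HSE-driven beta-lactamase in HeLa cells treated 5 h at 37 C with DMSO-dissolved compounds.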

[10] = qHTS assay to identify small molecule agonists of the peroxisome proliferator-activated receptor delta (PPARd) signaling pathway - cell viability counter screen (AID 743211); also: nearly all actives have a fitted effect of over 55% in size
Outline: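 Tox21 library compounds, delivered in DMSO, were incubated 17 h with PPARd-bla HEK293H cells; cytotoxicity was taken from CellTiter-Glo luminescence read 30 min after reagent addition.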

[11] = target: Peroxisome proliferator-activated receptor delta (Homo sapiens) (UniProt Q03181); experiment: qHTS assay to identify small molecule agonists of the peroxisome proliferator-activated receptor delta (PPARd) signaling pathway (AID 743212; calls by dose curve)
Outline: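 Steps: seed PPARd-bla HEK293H cells; incubate 5 h, 37 C, 5% CO2; add compounds in DMSO; incubate, 37 C; add LiveBLAzer B/G FRET substrate; hold 2 h at room temperature; measure fluorescence.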

[12] = qHTS assay to identify small molecule antagonists of the peroxisome proliferator-activated receptor delta (PPARd) signaling pathway - cell viability counter screen (AID 743213); also: nearly all actives have a fitted effect of over 50% in size
Outline: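 In this counter screen, HEK293H cells carrying a UAS-beta-lactamase reporter are co-treated with test compounds and 300 nM L165041 (final) for 17 h at 37 C; cell viability is quantified by CellTiter-Glo luminescence.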

[13] = target: Peroxisome proliferator-activated receptor delta (Homo sapiens) (UniProt Q03181); experiment: qHTS assay to identify small molecule antagonists of the peroxisome proliferator-activated receptor delta (PPARd) signaling pathway (AID 743215; active = well fitted inhibition curve with a large enough effect in the signal ratio in the repeat runs, not every such curve was filed as active; the % refers to the signal ratio;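 also: cells stimulated with agonist L165041 at 300 nM final during compound exposure; series mostly up to about 62 µM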)
Outline: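 Cells: HEK293H with a UAS-driven beta-lactamase reporter responsive to PPARd. Compounds were co-added with L165041 (300 nM, final) and incubated 17 h at 37 C before a 2 h room-temperature FRET substrate step and fluorescence reading.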

[14] = qHTS assay to identify small molecule agonists of the farnesoid-X-receptor (FXR) signaling pathway - cell viability counter screen (AID 743218); also: nearly all actives have a fitted effect of over 45% in size
Outline: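 Cells were seeded, left 5 h at 37 C and 5% CO2, then dosed with compound in DMSO for 16 h. After the beta-lactamase FRET read, CellTiter-Glo was added and luminescence measured 30 min later.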

[15] = target: Bile acid receptor (Homo sapiens) (UniProt Q96RI1); experiment: qHTS assay to identify small molecule agonists of the farnesoid-X-receptor (FXR) signaling pathway (AID 743220; active = well fitted activation curve with a large enough effect in the signal ratio in the repeat runs, not every such curve was filed as active; the % refers to the signal ratio)
Outline: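 FXR-UAS-bla HEK 293T cells carrying a UAS-driven beta-lactamase reporter were plated for 5 h at 37C/5% CO2, then exposed to DMSO-dissolved Tox21 10K compounds for 16 h at 37C. A LiveBLAzer B/G FRET substrate was loaded for 2 h at room temperature before fluorescence reading.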

[16] = qHTS assay to identify small molecule antagonists of the farnesoid-X-receptor (FXR) signaling pathway - cell viability counter screen (AID 743221; active = well fitted cell-killing curve with a large enough effect in the repeat runs, not every such curve was filed as active; also: nearly all actives have a fitted effect of over 50% in size)
Outline: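 Cytotoxicity is taken from ATP luminescence (CellTiter-Glo, 30 min, room temperature) in FXR-bla HEK 293T cells previously incubated 16 h at 37 C with compound and chenodeoxycholic acid at 50 uM final.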

[17] = target: Vitamin D3 receptor (Homo sapiens) (UniProt P11473); experiment: qHTS assay to identify small molecule agonists of the vitamin D receptor (VDR) signaling pathway (AID 743222; calls by dose curve)
Outline: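 Cells carrying a VDR-driven beta-lactamase reporter are seeded at 2,000 per well and rested 4 h. Compounds in DMSO are added for 16 h at 37C, and FRET substrate fluorescence is measured after 2 h at room temperature.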

[18] = target: Vitamin D3 receptor (Homo sapiens) (UniProt P11473); experiment: qHTS assay to identify small molecule antagonists of the vitamin D receptor (VDR) signaling pathway (AID 743223; active = well fitted inhibition curve with a large enough effect in the signal ratio in the repeat runs, not every such curve was filed as active; the % refers to the signal ratio)
Outline: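 Quantitative HTS in VDR-bla reporter cells stimulated with 1alpha,25-dihydroxyvitamin D3, 3 nM final. Compound exposure 16 h, 37C, 5% CO2. Read-out: beta-lactamase FRET substrate fluorescence, 2 h RT.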

[19] = qHTS assay to identify small molecule antagonists of the peroxisome proliferator-activated receptor gamma (PPARg) signaling pathway - cell viability counter screen (AID 743194); details: Potency: co-treated with 50 nM rosiglitazone; also: nearly all actives have a fitted effect of over 55% in size
Outline: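 Viability was measured as CellTiter-Glo luminescence in GeneBLAzer PPARg UAS-bla HEK293H cells. These cells had been exposed 17 h at 37 C to compounds together with rosiglitazone at 50 nM final, with the beta-lactamase readout taken in the same wells.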

[20] = target: Bile acid receptor (Homo sapiens) (UniProt Q96RI1); experiment: qHTS assay to identify small molecule antagonists of the farnesoid-X-receptor (FXR) signaling pathway (AID 743217; active = well fitted inhibition curve with a large enough effect in the signal ratio in the repeat runs, not every such curve was filed as active; the % refers to the signal ratio)
Outline: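 Cells carrying a UAS-driven beta-lactamase reporter (GeneBLAzer FXR-UAS-bla HEK 293T) were plated and rested 5 h at 37 °C. Compounds in DMSO were added alongside chenodeoxycholic acid agonist at 50 uM final and left 16 h at 37 °C before FRET substrate readout.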

Vitamin D3 receptor (Homo sapiens), sequence (P11473 whole entry, looked up): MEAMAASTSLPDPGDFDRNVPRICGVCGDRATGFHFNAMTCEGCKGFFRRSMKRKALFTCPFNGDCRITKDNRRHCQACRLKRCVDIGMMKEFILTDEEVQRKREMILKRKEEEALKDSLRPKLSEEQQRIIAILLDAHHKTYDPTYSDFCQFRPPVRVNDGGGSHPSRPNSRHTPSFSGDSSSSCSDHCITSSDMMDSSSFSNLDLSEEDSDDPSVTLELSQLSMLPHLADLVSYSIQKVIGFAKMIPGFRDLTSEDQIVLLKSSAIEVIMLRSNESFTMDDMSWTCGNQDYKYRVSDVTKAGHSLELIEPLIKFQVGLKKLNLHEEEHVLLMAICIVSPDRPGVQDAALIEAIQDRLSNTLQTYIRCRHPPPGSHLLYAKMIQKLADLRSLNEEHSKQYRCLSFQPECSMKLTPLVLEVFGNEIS
Bile acid receptor (Homo sapiens), sequence (Q96RI1 whole entry, looked up): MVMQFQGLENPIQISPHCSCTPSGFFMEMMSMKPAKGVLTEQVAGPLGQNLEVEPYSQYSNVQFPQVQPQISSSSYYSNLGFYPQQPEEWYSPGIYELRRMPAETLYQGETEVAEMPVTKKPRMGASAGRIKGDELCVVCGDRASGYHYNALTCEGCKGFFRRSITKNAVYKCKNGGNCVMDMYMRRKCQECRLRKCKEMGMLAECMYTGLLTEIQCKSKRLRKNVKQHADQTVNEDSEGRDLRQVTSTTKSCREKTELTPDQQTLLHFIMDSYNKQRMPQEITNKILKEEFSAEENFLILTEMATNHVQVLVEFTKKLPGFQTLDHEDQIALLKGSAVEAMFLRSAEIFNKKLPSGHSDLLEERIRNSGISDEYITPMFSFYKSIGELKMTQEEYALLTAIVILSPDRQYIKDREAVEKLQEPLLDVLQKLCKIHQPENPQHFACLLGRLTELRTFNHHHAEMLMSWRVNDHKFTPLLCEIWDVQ
Peroxisome proliferator-activated receptor gamma (Homo sapiens), sequence (P37231 whole entry, looked up): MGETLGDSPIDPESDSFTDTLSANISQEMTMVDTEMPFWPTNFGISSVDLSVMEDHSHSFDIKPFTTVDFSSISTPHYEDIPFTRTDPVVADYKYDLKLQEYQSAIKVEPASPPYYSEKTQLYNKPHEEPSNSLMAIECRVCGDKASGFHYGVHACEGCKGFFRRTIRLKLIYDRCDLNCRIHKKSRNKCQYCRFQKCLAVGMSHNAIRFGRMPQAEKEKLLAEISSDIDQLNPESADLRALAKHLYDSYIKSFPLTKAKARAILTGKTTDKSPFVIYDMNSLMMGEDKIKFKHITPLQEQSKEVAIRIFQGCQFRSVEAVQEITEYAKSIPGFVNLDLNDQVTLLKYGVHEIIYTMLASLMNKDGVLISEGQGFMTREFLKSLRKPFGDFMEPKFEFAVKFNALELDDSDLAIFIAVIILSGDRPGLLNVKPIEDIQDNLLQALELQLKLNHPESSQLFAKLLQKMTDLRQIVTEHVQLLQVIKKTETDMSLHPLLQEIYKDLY
Aryl hydrocarbon receptor (Homo sapiens), sequence (P35869 whole entry, looked up): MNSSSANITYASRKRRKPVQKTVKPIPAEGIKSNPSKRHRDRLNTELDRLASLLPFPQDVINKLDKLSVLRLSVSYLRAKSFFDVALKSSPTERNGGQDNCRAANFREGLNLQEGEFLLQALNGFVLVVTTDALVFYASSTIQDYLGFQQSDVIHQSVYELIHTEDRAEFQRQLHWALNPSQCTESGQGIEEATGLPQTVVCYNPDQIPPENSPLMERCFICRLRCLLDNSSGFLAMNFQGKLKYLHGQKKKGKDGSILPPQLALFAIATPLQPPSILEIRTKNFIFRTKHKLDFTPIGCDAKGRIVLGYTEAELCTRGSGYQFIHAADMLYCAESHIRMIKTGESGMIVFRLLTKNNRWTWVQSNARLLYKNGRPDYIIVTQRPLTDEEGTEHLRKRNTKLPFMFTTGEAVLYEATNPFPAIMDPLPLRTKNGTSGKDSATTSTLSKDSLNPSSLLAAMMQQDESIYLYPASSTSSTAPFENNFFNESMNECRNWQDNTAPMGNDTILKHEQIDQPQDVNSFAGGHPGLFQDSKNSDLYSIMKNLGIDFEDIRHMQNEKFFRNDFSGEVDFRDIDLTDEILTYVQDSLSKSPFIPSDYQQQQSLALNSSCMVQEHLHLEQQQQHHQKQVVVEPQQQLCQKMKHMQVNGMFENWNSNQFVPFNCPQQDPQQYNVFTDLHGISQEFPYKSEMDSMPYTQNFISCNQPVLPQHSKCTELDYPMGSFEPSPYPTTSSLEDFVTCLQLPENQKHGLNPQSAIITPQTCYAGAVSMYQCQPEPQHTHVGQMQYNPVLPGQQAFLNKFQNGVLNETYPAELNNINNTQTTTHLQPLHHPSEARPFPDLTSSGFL
Peroxisome proliferator-activated receptor delta (Homo sapiens), sequence (Q03181 whole entry, looked up): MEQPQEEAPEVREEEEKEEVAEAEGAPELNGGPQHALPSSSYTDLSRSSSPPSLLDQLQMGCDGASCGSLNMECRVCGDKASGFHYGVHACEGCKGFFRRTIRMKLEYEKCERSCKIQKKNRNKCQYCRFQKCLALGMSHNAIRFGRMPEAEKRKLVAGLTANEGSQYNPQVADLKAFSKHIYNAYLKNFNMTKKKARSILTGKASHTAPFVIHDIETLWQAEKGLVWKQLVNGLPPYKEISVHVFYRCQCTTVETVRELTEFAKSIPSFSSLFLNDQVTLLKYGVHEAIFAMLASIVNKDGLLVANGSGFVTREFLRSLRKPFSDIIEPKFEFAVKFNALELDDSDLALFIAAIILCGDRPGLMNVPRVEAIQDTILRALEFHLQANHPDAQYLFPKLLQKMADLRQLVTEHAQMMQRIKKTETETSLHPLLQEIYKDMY

| SMILES | Potency [1] | Potency [2] | Potency [3] | outcome [4] | Potency [5] | Potency [6] | Potency [7] | Potency [8] | Potency [9] | Potency [10] | outcome [11] | Potency [12] | Potency [13] | Potency [14] | outcome [15] | Potency [16] | outcome [17] | outcome [18] | Potency [19] | outcome [20] |
| --- | --- | --- | --- | --- | --- | --- | --- | --- | --- | --- | --- | --- | --- | --- | --- | --- | --- | --- | --- | --- |
| CC(C)N(Cc1ccccc1)C(=O)C(C)(C)C | inactive | inactive | inactive | inactive | inactive | inactive | inactive | inactive | inactive | inactive | inactive | inactive | inactive | inactive | inactive | inactive | inactive | inactive |  |  |
| CC1NCCOC1c1ccccc1 (centres undefined) | inactive | inactive | inactive | inactive | inactive |  | inactive | inactive |  | inactive | inactive | inactive | inactive | inactive |  |  | inactive | inactive | inactive |  |
| CCNP(=S)(OC)O/C(C)=C/C(=O)OC(C)C (centres undefined) | inactive | 4.86 µM (active) | inactive | inactive | inactive | inactive | inactive | inactive | inactive | inactive |  |  |  | inactive |  | inactive | inactive | inactive | inactive |  |
| CC#Cc1cc(C)nc(Nc2ccccc2)n1 | inactive | 30.6 µM (active) | inactive | inactive |  | 34.3 µM (active) | inactive | inactive | inactive | inactive | inactive | inactive | inactive |  |  | inactive | inactive | inactive | inactive |  |
| BrCCc1ccccc1 | inactive | inactive | inactive | inactive | inactive | inactive | inactive | inactive | inactive | inactive | inactive | inactive | inactive | inactive |  | inactive |  |  | inactive |  |
| CCN[C@@H](C)Cc1ccccc1 | inactive | inactive | inactive | inactive | inactive |  |  | inactive | inactive | inactive | inactive | inactive |  | inactive | inactive | inactive | inactive | inactive |  |  |
| CC[C@H](N)c1ccccc1 | inactive | inactive | inactive | inactive | inactive | inactive | inactive | inactive | inactive |  |  | inactive |  | inactive |  | inactive | inactive | inactive | inactive |  |
| COC(=O)c1ccc(CBr)cc1 | inactive | inactive | inactive | inactive | inactive | inactive | inactive | inactive | inactive | inactive | inactive | inactive | inactive | inactive |  | inactive | inactive | inactive | inactive |  |
| [P]#[In] | inactive | inactive | inactive | inactive | inactive | inactive |  | inactive | inactive | inactive | inactive |  | inactive | inactive |  | inactive | inactive |  |  |  |
| CCCCOC(C)=O | inactive | inactive | inactive | inactive | inactive | inactive | inactive | inactive |  | inactive | inactive | inactive | inactive | inactive | inactive | inactive |  |  | inactive |  |
| CCC(=O)c1ccc(Cl)cc1 | inactive | inactive | inactive | inactive | inactive | inactive | inactive | inactive | inactive | inactive | inactive | inactive | inactive | inactive |  |  | inactive | inactive | inactive |  |
| CC1=C2[C@H]3OC(=O)[C@@H](C)[C@@H]3CC[C@@]2(C)C=CC1=O | inactive | inactive | inactive | inactive | inactive |  | inactive | inactive | inactive | inactive | inactive | inactive | inactive | inactive |  | inactive |  |  | inactive |  |
| NCC1(CC(=O)O)CCCCC1 | inactive | inactive | inactive | inactive | inactive |  |  | inactive | inactive | inactive | inactive | inactive |  | inactive |  | inactive | inactive |  | inactive |  |
| BrCc1ccc(Br)cc1 | inactive | inactive | inactive | inactive | inactive | inactive | inactive | inactive | inactive | inactive | inactive |  | inactive | inactive |  | inactive | inactive | inactive | inactive | inactive |
| CCOC(=O)C(Cl)Cc1cc(-n2nc(C)n(C(F)F)c2=O)c(F)cc1Cl (centres undefined) | inactive | inactive | inactive | inactive | inactive |  | inactive | inactive | inactive | inactive | inactive | inactive | inactive |  | inactive | inactive | inactive | inactive | inactive |  |
